# Sampled rows, rich in hits. Any-hit rate of the full collection: about 2.4%.
# D2 PAM-1 – human D2 receptor positive allosteric modulation; P14416; DiscoveRx D2 beta-arrestin cells, luminescence, 90 min; 100% = 57 uM dopamine signal; potentiation, % (concentration not given with the values); hit rate 0.23% among 360,000; in the data active means potentiation above about 50%; inconclusive means mostly about 30% to 49%
# Target sequence (P14416 whole entry, looked up): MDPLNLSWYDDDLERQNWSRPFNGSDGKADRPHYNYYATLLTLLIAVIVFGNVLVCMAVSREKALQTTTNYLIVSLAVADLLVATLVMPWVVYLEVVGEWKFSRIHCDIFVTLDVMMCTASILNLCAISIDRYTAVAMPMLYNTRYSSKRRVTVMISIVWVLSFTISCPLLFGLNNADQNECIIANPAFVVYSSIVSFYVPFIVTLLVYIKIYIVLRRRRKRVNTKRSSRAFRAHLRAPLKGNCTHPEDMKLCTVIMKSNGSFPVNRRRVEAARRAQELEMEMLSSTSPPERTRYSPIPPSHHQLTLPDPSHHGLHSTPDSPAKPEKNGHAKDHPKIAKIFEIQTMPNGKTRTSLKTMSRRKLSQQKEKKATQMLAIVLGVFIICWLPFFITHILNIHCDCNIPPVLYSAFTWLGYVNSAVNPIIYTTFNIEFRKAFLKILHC
#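 PathHunter D2 cells, attached overnight at 37 deg C, received compound in DMSO plus dopamine at EC20 (50 nM final) for 90 min at 37 deg C. Beta-arrestin recruitment was read as luminescence after 1 h with detection reagent at ambient temperature.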
# D2 ag-1 – agonists of human D2 dopamine receptor (beta-arrestin); P14416; DiscoveRx PathHunter D2 beta-arrestin, luminescence, 90 min; 100% = 57 uM dopamine signal; activation, % (test concentration not listed); hit rate 0.084% among 360,000; AID 624465; in the data active means activation above about 40%; inconclusive means between about 15% and that limit
#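 DiscoveRx PathHunter D2 beta-arrestin cells (2,100/well) attached overnight, then compound-stimulated 90 min at 37 C in HBSS/10 mM HEPES/0.1% Tween-20 buffer; beta-galactosidase complementation read by luminescence after 1 h at ambient temperature. Dopamine 57 uM final (EC100) as control.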
# D2 ag-2 – D2 dopamine receptor (human) agonism; hit rate 0.53% among 340,000; HEK293 T-REx D2 cells, calcium flux agonist mode; activation, % at 2 µM;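 active means activation over 3 SD above normal in the single-dose calcium agonist read, cut at about 30% in these data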; further: 0% is about no effect
#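 Agonism scored from kinetic calcium signal (1 read/sec, 180 s) following compound pin transfer, after a 10 s baseline. Cells: HEK293 Trex line expressing inducible D2 receptor coupled to calcium, dye-loaded after overnight culture at 30 C.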
# D2 PAM-2 – positively modulates the human D2 dopamine receptor allosterically | HEK293 T-REx D2, calcium flux, EC20 dopamine potentiation | potentiation, % at 10 µM | hit rate 0.34% among 340,000;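 active means potentiation over 3 SD above the plate norm, cut at about 30% in these data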; further: 0% is about no effect
#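 Potentiation of an EC20 dopamine calcium response measured kinetically over 180 s, after a preceding 180 s compound-only read flagging agonists. Cells: inducible Hek293 Trex D2 line, 4000/well, cultured overnight at 30 C before dye loading.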
# D2 antag – antagonists of human D2 dopamine receptor | P14416 | HEK293 TREx D2 cells, calcium flux, dopamine EC80 | inhibition, % at 10 µM | hit rate 2% among 340,000; in the data active means inhibition above about 30%; inactive means below that, where a call was filed; further: 0% is about no effect
#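 Inhibition of EC80 dopamine-driven calcium flux, recorded kinetically, defines activity here; cells are a tetracycline-induced HEK293 T-REx line expressing force-coupled D2.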
# An asterisk follows results filed as active; ? = inconclusive; · = no result given.
SMILES,D2 PAM-1,D2 ag-1,D2 ag-2,D2 PAM-2,D2 antag
CCCc1nc2ccc(NC(=O)NCCC(=O)OCC)cc2c(=O)n1Cc1cccc(Cl)c1,3,0,0,4,-16
O=S(=O)(NC1=NCCCCC1)c1ccc(Cl)cc1,-4,-2,3,2,-5
c1nc(N2CCCC2)c2[nH]cnc2n1,-7,-3,-1,-1,-10
CN(C)CCCN1c2ccccc2Sc2ccc(Cl)cc21,-30,0,1,-28,86*
Clc1cccc(OCCN2CCCC2)c1,-8,2,0,-14,26
Cc1sc(-c2cc3c([nH]c2=O)CC(c2ccccc2)CC3=O)nc1-c1ccc(Cl)cc1 (stereo not given),·,·,1,10,·
COCCN1C(=O)c2[nH]nc(-c3ccccc3O)c2C1c1ccc(Cl)c(Cl)c1 (stereo not given),·,·,4,-9,·
Cc1c(/C(Cc2ccccc2)=N/O)c2ccccc2n1C,0,-3,4,-2,37*
CC(C)C(NC(=O)c1ccccc1)C(=O)NCc1ccccn1 (stereo not given),2,0,1,-10,61*
Cc1ccc(C(=O)OCC(=O)N(C)c2ccccc2)c(C)c1,-12,-3,-2,-4,-18
Cc1ccc(OCCn2nnc3sc4c(c3c2=O)CCC(C)C4)cc1 (stereo not given),·,·,·,1,·
O=C(COC(=O)c1ccc([N+](=O)[O-])o1)NCc1ccccc1,22,4,·,·,·
CCOc1ccccc1NC(=O)NNS(=O)(=O)c1ccc([N+](=O)[O-])cc1,18,-4,0,5,-5
COc1ccc(CCNC(=O)CN(C)S(=O)(=O)c2cccs2)cc1,6,-3,0,-11,32*
CC(C)(C)C(=O)NC(=S)NNC(=O)c1ccc(Cl)cc1Cl,-9,-5,116*,-37,91*
COc1ccc(OC)c(Nc2ncc3c(n2)CCN(Cc2cc(OC)c(OC)c(OC)c2)C3)c1,·,·,1,2,·
COCC(=O)Nc1ncc(S(=O)(=O)c2ccc([N+](=O)[O-])cc2)s1,?,?,0,-3,3
O=C(c1ccccc1F)N1CCN(Cc2ccccc2F)CC1,-16,-7,0,4,-8
O=C(N/C=C/n1cnc2cc(C(F)(F)F)ccc21)c1ccccc1F,-8,1,0,83*,-7
Cc1[nH]c(=O)c(C#N)c(C)c1Br,11,-2,·,41*,·
Cc1ccc(-n2nc(CO)c(C(=O)NCCCCc3ccccc3)n2)cc1C,·,·,3,2,·
OC(CN1CCN(c2ccccc2)CC1)Cn1c2ccccc2c2ccccc21 (stereo not given),-29,-15,0,-14,-13
CCN1C(=O)OC2(CCCCC2)C1(C)O (stereo not given),·,·,0,41*,7
COc1cc2c(C(=O)N3CCN(c4cccc(C)c4)C(C)C3)cn(CC(C)C)c(=O)c2cc1OC (stereo not given),·,·,0,3,·
CC(c1ccccc1)n1cc(C(=O)NCC2CCCO2)nn1 (stereo not given),-4,-4,0,-12,40*
SMILES,D2 PAM-1,D2 ag-1,D2 ag-2,D2 PAM-2,D2 antag
COc1ccc(/C=C\c2onc(C)c2S(=O)(=O)N2CCC(C(=O)Nc3cccc(OC)c3)CC2)cc1,·,·,2,-18,·
COC(=O)c1cc(C(=O)N2CCN(c3cccc(Cl)c3)CC2)cc([N+](=O)[O-])c1,17,12,0,-4,30*
COc1ccc(NC(=O)c2ccc3c(=O)n4nc(Nc5cccc(Cl)c5C)sc4nc3c2)cc1,·,·,1,-5,·
O=C(N/N=C/c1cccc(Oc2ccccc2)c1)c1cc[n+]([O-])cc1,-3,-1,-1,4,14
CN(CCCNC(=O)CCCOc1cc(=O)n(C)c2ccccc12)Cc1ccccc1,-19,-5,1,-14,23
CC(C)=CCN1CCN(Cc2cccn2-c2ccccn2)CC1CCO (stereo not given),-6,-6,-2,-5,99*
COCc1nnc(NC(C)=O)s1,-4,-2,0,-9,32*
Cc1nn(-c2ccc(Cl)cc2)c2sc(C(=O)N3CCN(c4ccccn4)CC3)cc12,-7,1,-1,32*,1
CCOC(=O)C1CCN(Cc2cc(C(C)C)c(O)c(C(C)C)c2)CC1,-18,-13,22,-21,45*
CCOC(=O)C1(CC2CCCCO2)CCN(Cc2ccc(OC)cc2F)CC1 (stereo not given),-15,-3,-1,-21,61*
CCN(CC)c1nc2c(S(=O)(=O)c3ccccc3)nnn2c2ccc(Cl)cc12,·,·,1,·,·
CC1Sc2ccc(S(=O)(=O)CCC(=O)Nc3ccc(C(C)C)cc3)cc2NC1=O (stereo not given),5,3,1,17,52*
COc1ccc(S(=O)(=O)NC(C)C(=O)N2CCCC2)cc1C (stereo not given),-5,1,0,-11,32*
CCOC(=O)C1CCN(C(=O)CCc2ccccc2)CC1,-5,-4,0,-4,-4
Fc1cccc2sc(Nc3nnc(-c4ccccc4)o3)nc12,-22,-6,1,-7,43*
Fc1ccccc1N1CCN(c2ncnc3onc(-c4cccc(Cl)c4)c23)CC1,·,·,1,8,·
O=C(NC(=S)Nc1ccc(CN2CCOCC2)cc1)c1ccc([N+](=O)[O-])cc1Cl,-16,1,6,0,16
COc1ccc(NC(=O)Cn2c(=O)ccc3cc(S(=O)(=O)N4CCCC4)ccc32)cc1Cl,·,·,1,-1,·
CCc1c(C(=O)N/N=C/c2cn[nH]c2-c2ccc(F)cc2)csc1C,10,0,4,-27,71*
CC1(C)Cc2c(sc3c2C(=O)N(c2ccccc2)C2=NCCN23)CS1,-22,-5,-1,46*,17
CCOC(=O)C1CCN(C(=O)CCc2nc3ccccc3[nH]2)CC1,-5,0,0,0,61*
O=C(c1ccco1)N1CCN(C(=O)c2ccco2)CC1,-4,-2,·,·,·
CSc1ccc(CCNC(=O)CCc2c(C)nc3c(-c4ccccc4)c(C)nn3c2C)cc1,·,·,0,12,·
COc1ccc(CNC(=O)CN2C(=O)CCn3nc(-c4ccccc4)cc32)c(OC)c1,·,·,1,-1,·
Cc1ccc(C(=O)NCC(c2ccco2)S(=O)(=O)c2ccc(Cl)cc2)cc1C (stereo not given),·,·,1,-13,·
Cc1cccc(C(=O)NC(=S)NCc2ccccc2)c1,-8,-6,·,·,·
CCCc1cc(=O)[nH]c(Nc2cc(Cl)cc(Cl)c2)n1,·,·,3,-9,·
Cn1c(CN2CCCCC2)c(C#N)c2ccccc21,-22,-4,-1,-23,46*
CCN(CC(=O)Nc1ccc(NC(C)=O)cc1)C(=O)c1c(C)nn(-c2ccc(F)cc2)c1Cl,0,2,·,·,·

# Screens as filed in PubChem.
